From the OligoGym collection
Further: reference of the scale not given here.

What follows are sequences tested against KBTBD12 (assay: pooled miR-30 sensor sort-seq; sequence = guide strand). Conditions: shRNA.
Sequence TACAGCTGTACTGAATCGGTAC has a sensor-assay potency score (higher = more potent) of -0.257.
Sequence TTCTTTGTTATGATTTACCCAT has a sensor-assay potency score (higher = more potent) of -0.456.
In the case of TATATTTTTGACACACACTGAA, the sensor-assay potency score (higher = more potent) was 0.336.

What follows are sequences tested against KCNAB2 in the same assay as above. Conditions: shRNA.
TTTCTCACGCTGGAACATGTGG was tested, and the sensor-assay potency score (higher = more potent) was -0.804.
For TTCCTGTAGATCATCCCGGGGG, the sensor-assay potency score (higher = more potent) was -0.0548.
With TAGACTTCTGCTGTATCGAAGA the sensor-assay potency score (higher = more potent) was -0.756.
TTCGATTATGTGCTTCCTGGAC showed a sensor-assay potency score (higher = more potent) of -0.692.
With ATGATCTCCATGGAGCTCCAGC the sensor-assay potency score (higher = more potent) was -1.53.
In the case of TTTCAGACCTTCGATTATGTGC, the sensor-assay potency score (higher = more potent) was -0.469.
AATACTATCAATCTCGTGGATA was tested, and the sensor-assay potency score (higher = more potent) was -1.21.
Sequence TTGGTGGTGATGACGAGGCTGG has a sensor-assay potency score (higher = more potent) of -0.706.
TTCTGCTGTATCGAAGAGGTTG gave a sensor-assay potency score (higher = more potent) of -0.594.
For TGACAGTTTCGGAAGGACCTGT, the sensor-assay potency score (higher = more potent) was 0.657.
With CAAAATACTATCAATCTCGTGG the sensor-assay potency score (higher = more potent) was -0.486.
For TATCTTGTGGAACAGCTCCGGC, the sensor-assay potency score (higher = more potent) was -1.17.

These sequences were tested against KCNB1 in the same assay as above. Conditions: shRNA.
TTAGTTTTCATGGAACTCTTGG gave a sensor-assay potency score (higher = more potent) of 0.191.
For TACATGTCTTCCAACTGCTGAA, the sensor-assay potency score (higher = more potent) was -0.486.
TTCATCTGCTCTTTCTTCTGGT gave a sensor-assay potency score (higher = more potent) of 0.512.
TACTTTGTCTTTCTTACCCATA was tested, and the sensor-assay potency score (higher = more potent) was -1.04.
Work on TAGATCTCGTCGATGCCCCAGT yielded a sensor-assay potency score (higher = more potent) of -0.693.
With TAGAAGTTGAGGATGGAGGTGA the sensor-assay potency score (higher = more potent) was 0.819.
With TTTGAACTTGGTGTCGTCCTCA the sensor-assay potency score (higher = more potent) was 0.816.
In the case of TTGAACTTGGTGTCGTCCTCAT, the sensor-assay potency score (higher = more potent) was 0.219.
With TTTCTCAACCACAATGTCCATC the sensor-assay potency score (higher = more potent) was -0.571.
TTTTCTCCGATCTTGTCCCCGT was tested, and the sensor-assay potency score (higher = more potent) was -0.234.
Work on TACTCGTTGTCGTCGAGGCTGT yielded a sensor-assay potency score (higher = more potent) of -0.424.

These sequences were tested against KCNC1 in the same assay as above. Conditions: shRNA.
Work on TAGTAGTTCAGGATGTGCGCGA yielded a sensor-assay potency score (higher = more potent) of 0.436.
With TTCTTGATGAACTCTACCTTGT the sensor-assay potency score (higher = more potent) was -0.835.
With TTCAGTTTGGAATCTGCTCTGT the sensor-assay potency score (higher = more potent) was 0.183.
TTCTTTGGTAGTTTCTGCTTAG showed a sensor-assay potency score (higher = more potent) of -0.569.
AATTTCTAAAATTTCTTCCTGG was tested, and the sensor-assay potency score (higher = more potent) was 0.198.
TACTTAGCAATGACAGGGCTTT showed a sensor-assay potency score (higher = more potent) of -0.252.
Work on TTGATGAACTCTACCTTGTTGG yielded a sensor-assay potency score (higher = more potent) of 0.0525.
ATGAACTCTACCTTGTTGGGGC was tested, and the sensor-assay potency score (higher = more potent) was 0.181.
For TTGCGTGCCATTGCGAACGTTC, the sensor-assay potency score (higher = more potent) was -0.65.
For TTTCTTTGGTAGTTTCTGCTTA, the sensor-assay potency score (higher = more potent) was 0.312.
In the case of TAAGGAGTAATACATCCCGAAA, the sensor-assay potency score (higher = more potent) was -1.65.
In the case of TTTTCTTTGGTAGTTTCTGCTT, the sensor-assay potency score (higher = more potent) was -0.644.
